# Only some compounds are listed: those with a hit (about 1.5% of all), similar ones and a draw of the others.
# IDH1 R132H inh = human IDH1 R132H inhibition | Potency, µM (top dose mostly 76.6 µM), for inactives: top-dose activity change, negative = inhibition, most hits filed as inhibitors | IDH1-R132H enzyme, NADPH consumption, diaphorase/resazurin fluorescence | AID 602179 | actives 0.093% (n = 390,000) | O75874; also: potency is read from the fitted curve at half-maximal effect; nearly all actives have a fitted effect of over 65% in size
#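 IDH1-R132H (0.5 ug/mL) preincubated 30 min with compound, then NADPH (0.016 mM) and alpha-KG (2 mM) added; 80 min at RT, pH 7.5. Remaining NADPH coupled via diaphorase/resazurin to fluorescence (540/590 nm); concentration-response curves normalized to no-enzyme control.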
# rTrxR1 inhibitor = rat TrxR1 inhibition; recombinant rTrxR1, NADPH fluorescence consumption, selenite substrate; actives 1% (n = 390,000); Potency, µM (highest dose often 114 µM), without a hit: at the top dose activity change, negative = inhibition, usual class: inhibitors; also: potency is read from the fitted curve at half-maximal effect; nearly all actives have a fitted effect of over 65% in size
# Target sequence (O89049 whole entry, looked up): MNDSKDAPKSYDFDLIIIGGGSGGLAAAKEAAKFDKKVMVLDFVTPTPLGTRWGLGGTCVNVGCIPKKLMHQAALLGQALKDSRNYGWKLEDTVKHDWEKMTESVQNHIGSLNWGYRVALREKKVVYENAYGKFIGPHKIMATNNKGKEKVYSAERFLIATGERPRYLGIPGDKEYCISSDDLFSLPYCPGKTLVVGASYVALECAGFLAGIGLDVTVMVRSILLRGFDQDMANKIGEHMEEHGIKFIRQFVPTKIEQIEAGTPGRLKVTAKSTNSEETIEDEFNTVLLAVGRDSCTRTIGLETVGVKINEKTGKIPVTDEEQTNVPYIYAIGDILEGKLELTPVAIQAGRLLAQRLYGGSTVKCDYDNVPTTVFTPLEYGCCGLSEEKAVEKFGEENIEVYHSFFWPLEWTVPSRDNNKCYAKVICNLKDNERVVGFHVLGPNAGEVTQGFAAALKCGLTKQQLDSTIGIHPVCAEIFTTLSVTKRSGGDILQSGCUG
#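 Rat TrxR1 (90 nM in the dispensed reagent) was pre-reduced with 400 uM NADPH for 5 min at room temperature, then incubated with compound for 15 min. After 400 uM selenite was added, NADPH fluorescence (Ex 340/Em 450 nm) was followed for 8 min.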
# Coupling enz = coupling enzyme interference in Giardia aldolase counter-screen. activity change, negative = inhibition, % at 58.2 µM, hits read low. AID 2472. coupling enzyme system counterscreen, AmpLite Red fluorescence. actives 0.67% (n = 290,000); in the data active = activity change below about -30%
#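 Final compound at 57.5 uM, incubated 10 min at RT with coupling enzyme reagent (glyceraldehyde-3-phosphate), then 20 min with substrate and AmpLite Red detection. Fluorescence read at 525/598 nm; tests interference with the coupling assay, not aldolase inhibition.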
# Eya2 phos inh = Eya2 (human) phosphatase inhibition; O00167; recombinant Eya2, OMFP fluorescence dephosphorylation (OMFP is methylfluorescein phosphate); Potency, µM (doses to about 76.9 µM), for inactives: at the top dose activity, negative = inhibition, actives largely listed as inhibitors; actives 0.006% (n = 330,000); AID 488837; also: potency is read from the fitted curve at half-maximal effect
#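 Eya2 (0.2 uM) preincubated 10 min at ambient with compound, then OMFP substrate added at 50 uM; 10 min reaction in 50 mM HEPES pH 7.5, 50 mM NaCl, 5 uM MgCl2, 0.05% BSA, 1 mM DTT. Fluorescence read at Ex 485/Em 525 nm.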
# TrxR1 substrate = substrates of rat thioredoxin reductase 1. O89049. purified TrxR1 substrate turnover, NADPH consumption readout. Potency, µM (doses to about 114 µM), for inactives: top-dose activity change, negative = substrate turnover. actives 0.01% (n = 390,000). AID 588456; also: potency is read from the fitted curve at half-maximal effect; nearly all actives have a fitted effect of over 50% in size
#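 Rat TrxR1, dispensed at 90 nM, was prereduced with 400 uM NADPH (final) for 5 min at ~22 deg C, then incubated with compound 15 min before 400 uM selenite. A first-read NADPH fluorescence drop versus no-compound background flagged substrates.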
# * = called active by the depositor; u = inconclusive; x = no result shown; ! = repeats disagree; [ ] = remark or other dose. Unless noted, calls follow the shape of the dose curve; as a rule, active = well fitted curve in the direction sought with a large enough effect; inconclusive = small, poorly fitted or top-dose-only effect, or another doubt; inactive = no such curve, though single readings can be large; an effect the other way counts as inactive or inconclusive. % is scaled to controls: 0 for no effect and ±100 for the full control effect.
SMILES,IDH1 R132H inh,rTrxR1 inhibitor,Coupling enz,Eya2 phos inh,TrxR1 substrate
CC(=O)Nc1ccc(S(=O)(=O)Nc2ccc(Cc3ccncc3)cc2)cc1,2%,16%,1,1%,0%
Cc1cc(O)c(C(c2ccccc2)N2CCN(c3ccc(F)cc3)CC2)c(=O)n1Cc1ccco1 (centres undefined),-5%,10µM*,x,x,-2%[57.1 µM]
CCC[N+](C)(C)c1ccc(/C=C/c2ccncc2)cc1,x,u,x,x,-25%
Cn1c(=O)[nH]c(=O)c2c1nc(Br)n2CCC(=O)c1ccccc1,1%,18µM*,1,-3%,5%[57.1 µM]
COc1c(OC(C)=O)ccc(/C=C/c2ccc3cccc(OC)c3n2)c1[N+](=O)[O-],u,-15%,-1,1%,-20%
Nc1ncc(Br)cc1N=Cc1ccccc1,14%,u,-48*,6%,-6%
COc1ccc(C2=Nn3c(nnc3-c3ccc(OC)c(OC)c3)SC2)cc1,x,x,0,x,x
CCOc1ccc(NC(=O)CSc2nc(N)c(-c3ccccc3)c(=O)[nH]2)cc1,-2%,17%[57.1 µM],2,2%,8%
Cc1ccc(/C=C/C(=O)c2ccccc(=O)c2O)c(C)c1,7%,-67%,-5,-1%,1%[57.1 µM]
CCN1C(=O)C2(C(C#N)=C(N)Oc3c2c(C)nn3-c2ccccc2)c2ccccc21 (centres undefined),5%,-29%[11.4 µM],-45*,1%,2%[11.4 µM]
C/C(=N\Nc1nc2c(s1)CCCC2)c1ccccc1,7%,50µM*,-6,-4%,-6%
COc1cc(C(C2C(=O)CC(C)(C)CC2=O)C2C(=O)CC(C)(C)CC2=O)ccc1O,3%,14µM*,2,-11%,4%
Cc1cc(Br)ccc1NC(=O)COC(=O)c1ccccc1OCC(=O)N(C)C,x,16%,x,x,3%
Cc1oc(C)c2c(=O)ccc3c(c12)OC(N)=C(C#N)C3c1ccc(F)cc1 (centres undefined),-13%,u,-43*,23%,-6%
Cc1cccc(-c2nc(CS(=O)CC(=O)NCCc3ccccc3)c(C)o2)c1 (centres undefined),8%,7%,-1,-1%,2%
CC(=O)OCON[N+]([O-])=NC(C)C,x,16µM*!,-19,x,4%
CC(C)CCSc1cc(NCCO)c([N+](=O)[O-])c2nonc12,4%,3.5µM*,-16,-17%,5%[57.1 µM]
O=C(OC1Cc2c(O)cc(O)cc2OC1c1cc(O)c(O)c(O)c1)c1cc(O)c(O)c(O)c1 (centres undefined),x,x,-14,x,x
O=C(Nc1nc2ccc(F)cc2s1)c1nc(S(=O)(=O)Cc2ccccc2F)ncc1Cl,4%,u,x,x,3%
C#CCOCCOCCOCCNc1nc(N2CCN(C(=O)[C@H](CCCCN)n3cc(C(N)[C@H](C)CC)nn3)CC2)nc(N2CCN(C(=O)[C@H](CCC(=O)O)n3cc(C(N)[C@H](C)CC)nn3)CC2)n1 (some centres undefined),-5%,56µM*,2,14%,2%
COc1ccc(CN(C)CC(=O)Nc2ccccc2C(F)(F)F)cc1,11%,15%,-1,-5%,-5%
CS(=O)(=O)c1ccc(C(=O)OCC(=O)NC(=O)C2COc3ccccc3O2)cc1[N+](=O)[O-] (centres undefined),1%,8.9µM*,x,-22%,-1%
CCCC(=O)C1=C(c2ccccc2)C(C#N)(C#N)C(C#N)=C1N,9%,13µM*,-15,9%,-10%
O=C(C=Cc1ccccc1)c1cccs1,5%,71µM*,x,x,-10%
CC1CCCCN1C(=O)COC(=O)CSc1ccc(C(N)=O)cc1[N+](=O)[O-] (centres undefined),6%,13%[57.1 µM],x,x,6%[57.1 µM]
SMILES,IDH1 R132H inh,rTrxR1 inhibitor,Coupling enz,Eya2 phos inh,TrxR1 substrate
O=C1CC(c2ccco2)Cc2[nH]c(=O)c(C(=O)Nc3ccccc3)cc21 (centres undefined),x,-4%,x,x,-4%
CCN(CC)S(=O)(=O)c1ccc(/C=C/C(=O)OCC(=O)Nc2ccc(S(N)(=O)=O)cc2)cc1,3%,-3%[57.1 µM],-46*,13%,3%[57.1 µM]
CCCC(=O)Oc1ccc2[nH]c(C(=O)c3cc4ccccc4[nH]3)cc2c1,x,9%,x,x,7%
CCOC(=O)c1c2c(n(-c3ccc(OC)cc3)c1C)C(=O)C(=O)c1ccccc1-2,14%,u,x,x,56µM*
N#C/C(=C/c1ccc(N2CCCCCC2)o1)c1ccc(Cl)cc1,11%,8.9µM*,-20,7%,-8%
C=C(C(=O)O)[C@@H]1CC[C@@]2(C)CCC[C@](C)(O)[C@@H]2C1,x,x,2,x,x
NN/C(=C\[N+](=O)[O-])Nc1ccccc1,-2%,16µM*,3,13%,0%
COc1ccc(C2=Nn3c(nnc3-c3cccc(OC)c3OC)SC2)c(OC)c1,x,x,0,x,x
Cc1cccc(NC(=O)c2ccccc2O)c1C,6%,9%,-32*,5%,7%
COC(=O)C(C(=O)OC)[C@@H](NC(=O)OCc1ccccc1)c1ccccc1,x,x,1,x,x
C[C@]12C[C@H](O)CC(CO)(CO)C1[C@H](O)C[C@@]13CC4[C@@H](CC12)[C@@]4(C)C3 (some centres undefined),x,x,1,x,x
Nc1nc(-c2nn(Cc3ccccc3F)c3ncccc23)ncc1C1CC1,x,x,0,x,x
O=C1CCCC2=C1C(c1cccs1)Nc1ccc3ncccc3c12 (centres undefined),4%,1%,-4,4%,6%
CO[C@@H](CCOCc1ccccc1)C[C@H]1O[C@H](C(=O)OC(C)C)C=C[C@@H]1C,x,x,2,x,x
CCCN1CCC(=O)N(CCC#N)CC1,x,-17%,x,x,-11%

# High-throughput results from PubChem BioAssay.
